Measured values: PubChem BioAssay (Tox21)
Records with an inconclusive call do not appear. Active and inactive are the calls of the source. Unless noted, calls follow the shape of the dose curve; as a rule, active = well fitted curve in the direction sought with a large enough effect in the repeat runs; inconclusive = weak or mixed curves; inactive = no such curve, though single readings can be large; an effect the other way counts as inactive or inconclusive.

What was measured:
[1] = target: Retinoic acid receptor RXR-alpha (Homo sapiens) (UniProt P19793); experiment: qHTS assay to identify small molecule agonists of the RXR signaling pathway (AID 1159527; calls by dose curve; also: nearly all actives have a fitted effect of over 35% in size)
Retinoic acid receptor RXR-alpha (Homo sapiens), sequence (P19793 whole entry, looked up): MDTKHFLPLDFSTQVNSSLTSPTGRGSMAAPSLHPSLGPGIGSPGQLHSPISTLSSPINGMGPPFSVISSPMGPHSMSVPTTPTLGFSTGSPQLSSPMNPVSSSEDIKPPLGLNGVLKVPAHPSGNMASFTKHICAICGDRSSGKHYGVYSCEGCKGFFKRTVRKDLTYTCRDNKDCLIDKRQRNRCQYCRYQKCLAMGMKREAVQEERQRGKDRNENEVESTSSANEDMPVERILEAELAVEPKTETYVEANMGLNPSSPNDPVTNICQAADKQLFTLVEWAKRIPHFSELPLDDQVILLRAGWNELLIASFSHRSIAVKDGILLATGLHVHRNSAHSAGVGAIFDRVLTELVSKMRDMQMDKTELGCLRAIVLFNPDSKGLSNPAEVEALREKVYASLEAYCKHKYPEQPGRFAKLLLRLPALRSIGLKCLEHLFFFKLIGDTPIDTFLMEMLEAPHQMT
How it was run: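 Agonist mode; 9-cis retinoic acid positive control. HEK 293T UAS-bla reporter cells, 2% charcoal-stripped FBS, 16 hr compound exposure at 37 C/5% CO2. LiveBLAzer B/G FRET substrate 2 hr RT; ex 405, em 460/530 nm.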

[2] = qHTS assay to identify small molecule agonists of the RXR signaling pathway - cell viability counter screen (AID 1159529); also: series mostly up to about 77 µM; nearly all actives have a fitted effect of over 50% in size
How it was run: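 Luminescence from CellTiter-Glo (30 min, RT) measured viability in the same wells as the beta-lactamase reporter readout. Cells: GeneBLAzer RXR-alpha HEK 293T, 2% charcoal-stripped FBS. Compound exposure 16 hr, 37 C.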

[3] = qHTS assay to identify small molecule antagonists of the retinoid acid receptor (RAR) signaling pathway - cell viability counter screen (AID 1159551); also: nearly all actives have a fitted effect of over 35% in size
How it was run: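 Measured by luminescent ATP detection, viability reflects C3RL4 cells treated 6 h at 37 C with test chemicals in the presence of 1 uM (final) retinol.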

[4] = qHTS assay to identify small molecule antagonists of the estrogen related receptor (ERR) signaling pathway from Tox21 library - cell viability counter screen (AID 1224834); also: nearly all actives have a fitted effect of over 30% in size
How it was run: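 Seeded ERR cells were rested 6 h at 37 C/5% CO2 before compounds, positive and negative controls or DMSO were added. Incubation continued for 17.5 h, and viability was then quantified by CellTiter-Fluor fluorescence.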

[5] = target: Luciferin 4-monooxygenase (Photinus pyralis) (UniProt P08659); experiment: qHTS assay to identify small molecule inhibitors of firefly luciferase (AID 1224835); also: nearly all actives have a fitted effect of over 25% in size; also: potency is read from the fitted curve at half-maximal effect; as to activity change, negative = inhibition: series mostly up to about 120 µM
Luciferin 4-monooxygenase (Photinus pyralis), sequence (P08659 whole entry, looked up): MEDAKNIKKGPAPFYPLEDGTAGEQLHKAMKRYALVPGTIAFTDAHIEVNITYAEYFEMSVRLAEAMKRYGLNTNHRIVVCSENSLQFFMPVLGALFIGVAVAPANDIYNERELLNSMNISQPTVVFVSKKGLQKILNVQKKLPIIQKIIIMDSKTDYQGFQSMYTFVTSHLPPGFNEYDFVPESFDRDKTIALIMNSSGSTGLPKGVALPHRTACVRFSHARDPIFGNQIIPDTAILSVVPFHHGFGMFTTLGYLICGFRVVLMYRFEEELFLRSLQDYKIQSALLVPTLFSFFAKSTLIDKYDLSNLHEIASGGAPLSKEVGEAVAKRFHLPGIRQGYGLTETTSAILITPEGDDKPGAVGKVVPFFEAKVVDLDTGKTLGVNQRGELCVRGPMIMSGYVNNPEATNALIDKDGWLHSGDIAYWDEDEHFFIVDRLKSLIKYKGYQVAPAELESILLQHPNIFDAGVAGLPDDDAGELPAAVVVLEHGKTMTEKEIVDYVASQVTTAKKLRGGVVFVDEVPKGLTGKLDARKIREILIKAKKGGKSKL
How it was run: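 Biochemical qHTS: compounds run as interplate titrations against purified firefly enzyme, with D-luciferin and ATP each at its KM concentration. Light output recorded by CCD imaging.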

[6] = qHTS assay to identify small molecule agonists of the constitutive androstane receptor (CAR) signaling pathway - cell viability counter screen (AID 1224836); also: series mostly up to about 92 µM; nearly all actives have a fitted effect of over 45% in size
How it was run: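 Viability read-out: CellTiter-Fluor fluorescence after 23 h compound exposure at 37 C/5% CO2 in double-stable HepG2-CYP2B6-hCAR cells, with PK11195 present at 0.75 uM final; compounds tested in 15-point titration.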

[7] = qHTS assay to identify small molecule antagonists of the constitutive androstane receptor (CAR) signaling pathway - cell viability counter screen (AID 1224837); also: series mostly up to about 92 µM; nearly all actives have a fitted effect of over 45% in size
How it was run: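 To flag cytotoxic false antagonists, HepG2 hCAR/CYP2B6-2.2kb cells were treated 23 hr with 15-concentration compound series and 50 nM CITCO at 37 C/5% CO2; CellTiter-Fluor fluorescence was the measured end point.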

[8] = target: Nuclear receptor subfamily 1 group I member 3 (Homo sapiens) (UniProt Q14994); experiment: qHTS assay to identify small molecule antagonists of the constitutive androstane receptor (CAR) signaling pathway (AID 1224838);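 also: HepG2 cells stably expressing hCAR with CYP2B6 luciferase reporter stimulated by CITCO; nearly all actives have a fitted effect of over 40% in size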
Nuclear receptor subfamily 1 group I member 3 (Homo sapiens), sequence (Q14994 whole entry, looked up): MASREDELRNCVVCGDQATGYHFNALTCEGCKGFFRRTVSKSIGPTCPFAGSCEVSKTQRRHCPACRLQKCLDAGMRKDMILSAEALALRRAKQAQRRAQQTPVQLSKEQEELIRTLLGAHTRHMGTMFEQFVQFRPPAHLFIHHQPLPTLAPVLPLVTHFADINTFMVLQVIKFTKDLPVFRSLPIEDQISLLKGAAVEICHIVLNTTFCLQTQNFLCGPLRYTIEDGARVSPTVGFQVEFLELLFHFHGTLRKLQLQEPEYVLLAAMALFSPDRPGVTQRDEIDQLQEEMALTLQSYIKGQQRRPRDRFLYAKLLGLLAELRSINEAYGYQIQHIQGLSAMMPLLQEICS
How it was run: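 Human hepatoma HepG2 cells expressing hCAR and a CYP2B6 promoter (2.2 kb) luciferase construct; compound titration (15 points) with 50 nM CITCO final, 24 h at 37 C/5% CO2; luminescence via ONE-Glo after 30 min at room temperature.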

[9] = target: Nuclear receptor subfamily 1 group I member 3 (Homo sapiens) (UniProt Q14994); experiment: qHTS assay to identify small molecule agonists of the constitutive androstane receptor (CAR) signaling pathway (AID 1224839);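 also: HepG2 cells stably carrying human CAR and a CYP2B6 luciferase reporter; series mostly up to about 92 µM; nearly all actives have a fitted effect of over 15% in size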
How it was run: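 Luminescence read-out (ONE-Glo, 30 min, room temperature) from double-stable HepG2-CYP2B6-hCAR cells exposed 24 h to 15-point compound series in presence of 0.75 uM PK11195 final.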

[10] = qHTS assay to identify small molecule antagonists of the estrogen related receptor signaling pathway with the pleiotropic PPARgamma coactivator (PGC) from Tox21 10K library - cell viability counter screen (AID 1224840; active = well fitted cell-killing curve with a large enough effect in the repeat runs, not every such curve was filed as active; also: nearly all actives have a fitted effect of over 40% in size)
How it was run: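 Seeded PGC/ERR cells (2,000/well, 6 h, 37 C/5% CO2) get compound by pin tool; 17.5 h incubation at 37 C; CellTiter-Fluor added, 30 min, fluorescence measured.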

[11] = qHTS assay to identify small molecule antagonists of the estrogen related receptor signaling pathway with the pleiotropic PPARgamma coactivator (PGC) from Tox21 10K library (AID 1224841; call rule not given here; also: series mostly up to about 92 µM; actives are mostly falling curves and most rising ones were filed inactive; nearly all actives have a fitted effect of over 50% in size)
How it was run: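 Test chemicals dissolved in DMSO were applied to pre-incubated (6 h) PGC/ERR cells at 2,000 cells/well for an 18 h, 37 C treatment; reporter luminescence was then read using One-Glo.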

[12] = qHTS assay to identify small molecule antagonists of the estrogen related receptor (ERR) signaling pathway - cell viability counter screen (AID 1224818); also: series mostly up to about 46 µM
How it was run: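 Compounds dissolved in DMSO were applied to ERR cells seeded at 2,000 per well 6 h earlier. Cell viability followed 17.5 h later via 30-min CellTiter-Fluor fluorescence.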

[13] = qHTS assay to identify small molecule antagonists of the estrogen related receptor signaling pathway with the pleiotropic PPARgamma coactivator (PGC) cell viability counter screen (AID 1224822; also: series mostly up to about 46 µM)
How it was run: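 Counter screen for cell viability: PGC/ERR cells, 6 h pre-incubation after plating, 17.5 h compound exposure at 37 C, fluorescence from CellTiter-Fluor after 30 min.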

[14] = qHTS assay to identify small molecule antagonists of the estrogen related receptor (ERR) signaling pathway (AID 1224819;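 also: luminescence from an ERR-driven luciferase reporter measured with One-Glo reagent; series mostly up to about 46 µM; nearly all actives have a fitted effect of over 50% in size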)
How it was run: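 Compounds dissolved in DMSO were pin-transferred onto ERR cells that had been plated 6 h earlier, and cells were then incubated 18 h at 37 C; signal was luciferase luminescence via One-Glo.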

[15] = qHTS assay to identify small molecule agonists of the estrogen related receptor (ERR) signaling pathway (AID 1224820)
How it was run: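 Following a 6 h settling period, 2,000 ERR cells per well receive DMSO-dissolved compounds by pin tool and incubate 18 h at 37 C; agonist activity is scored from One-Glo luminescence read 30 min post-addition.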

[16] = tested on: estrogen-related receptor alpha (ERRalpha) with PGC-1alpha coactivator, human; experiment: qHTS assay to identify small molecule antagonists of the estrogen related receptor signaling pathway with the pleiotropic PPARgamma coactivator (PGC) (AID 1224821; calls by dose curve;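 also: series mostly up to about 46 µM; lower luminescence signal means antagonism of PGC/ERR signalling; nearly all actives have a fitted effect of over 50% in size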)
How it was run: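 Screening used NTP's PGC/ERR cells, dosed via pin tool with compound in DMSO alongside positive and negative controls. After 18 h at 37 C, One-Glo reagent sat 30 min at room temperature before luminescence detection.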

[17] = qHTS assay to identify small molecule agonists of the estrogen related receptor signaling pathway with the pleiotropic PPARgamma coactivator (PGC) (AID 1224823)
How it was run: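 In this quantitative high-throughput screen, an 18 h, 37 C treatment of PGC/ERR cells with compounds in DMSO preceded a One-Glo luminescence read taken after 30 min at room temperature.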
% is scaled to controls: 0 for no effect and ±100 for the full control effect.

CC(C)CCCC(C)(C)O
inactive: Potency [1] | outcome [2] | outcome [3] | Potency [4] | Potency [5] | Potency [6] | Potency [7] | outcome [8] | Potency [9] | outcome [10]

C=C(C)C(=O)OCCNC(C)(C)C
inactive: Potency [1] | outcome [2] | outcome [3] | Potency [4] | Potency [5] | Potency [6] | Potency [7] | outcome [8] | Potency [9] | outcome [10] | Potency [11]

Cc1cccc(OCC(O)CNC(C)(C)C)c1C (configuration not stated)
inactive: Potency [1] | outcome [2] | outcome [3] | Potency [4] | Potency [5] | Potency [6] | Potency [7] | outcome [8] | Potency [9] | outcome [10]

O=C(O)Cc1cn(-c2ccccc2)nc1-c1ccc(Cl)cc1
inactive: Potency [1] | outcome [2] | outcome [3] | Potency [4] | Potency [5] | Potency [6] | Potency [7] | outcome [8] | Potency [9]

CC(C)NCC(O)COc1cccc2[nH]ccc12 (configuration not stated)
inactive: Potency [1] | outcome [2] | outcome [3] | outcome [12] | outcome [13] | Potency [4] | Potency [6] | Potency [7] | outcome [8] | outcome [10]

CC(=O)CCCCn1c(=O)c2c(ncn2C)n(C)c1=O
inactive: Potency [1] | outcome [2] | outcome [3] | outcome [12] | outcome [14] | outcome [15] | outcome [16] | outcome [13] | outcome [17] | Potency [4] | Potency [5] | Potency [6] | Potency [7] | outcome [10] | Potency [11]

CN1CCN(CC(=O)N2c3ccccc3C(=O)Nc3cccnc32)CC1
inactive: activation [1] 4.73% [at 6.98 µM] | activity change, negative = cytotoxicity [2] 0.873% [at 6.97 µM] | activity change, negative = cytotoxicity [3] 0.488% [at 8.39 µM] | outcome [12] | outcome [14] | outcome [15] | outcome [13] | outcome [17] | viability change, negative = cytotoxic [4] 2.62% [at 8.39 µM] | activity change, negative = inhibition [5] 1.23% [at 10.5 µM] | viability change, negative = cytotoxic [6] -1.77% [at 8.39 µM] | activity change, negative = cytotoxicity [7] 7.37% [at 8.39 µM] | activity, negative = inhibition [8] -1.39% [at 8.39 µM] | activation [9] -1% [at 8.39 µM] | viability change, negative = cytotoxic [10] 8.41% [at 8.39 µM] | activity, negative = inhibition [11] 2.2% [at 8.39 µM]

CCC(C)NC(N)=O (configuration not stated)
inactive: Potency [1] | outcome [2] | outcome [3] | Potency [4] | Potency [5] | Potency [6] | Potency [7] | outcome [8] | Potency [9] | outcome [10]

CCOC(=O)c1ncn2c1CN(C)C(=O)c1cc(F)ccc1-2
inactive: Potency [1] | outcome [2] | outcome [3] | outcome [12] | outcome [13] | Potency [5] | Potency [6] | Potency [7] | Potency [9] | outcome [10]

CCOC(=O)/C=C/c1ccccc1
inactive: Potency [1] | outcome [2] | outcome [3] | Potency [4] | Potency [6] | Potency [7] | outcome [8] | Potency [9] | outcome [10]
active: Potency [5] 35.6 µM

O=C(OCC(COC(=O)c1cccnc1)(COC(=O)c1cccnc1)COC(=O)c1cccnc1)c1cccnc1
inactive: Potency [1] | outcome [2] | outcome [3] | Potency [4] | Potency [5] | Potency [6] | Potency [7] | outcome [8] | Potency [9] | outcome [10]

Cc1ccc(C=O)cc1C
inactive: Potency [1] | outcome [2] | outcome [3] | Potency [4] | Potency [5] | Potency [6] | Potency [7] | outcome [8] | Potency [9] | outcome [10]

Oc1cn2c(n1)Nc1ccc(Cl)c(Cl)c1C2
inactive: activation [1] 5.44% [at 15.8 µM] | activity change, negative = cytotoxicity [2] -0.221% [at 15.8 µM] | activity change, negative = cytotoxicity [3] 3.75% [at 19 µM] | viability change, negative = cytotoxic [4] 0.934% [at 19 µM] | activity change, negative = inhibition [5] 0.455% [at 23.6 µM] | viability change, negative = cytotoxic [6] -4.95% [at 19 µM] | activity change, negative = cytotoxicity [7] 5.38% [at 19 µM] | activity, negative = inhibition [8] 39.2% [at 19 µM] | activation [9] 5.1% [at 19 µM] | viability change, negative = cytotoxic [10] 5.01% [at 19 µM]

Cc1cc(C(C)(C)C)c(O)c(C)c1CC1=NCCN1
inactive: Potency [1] | outcome [2] | outcome [3] | outcome [12] | outcome [13] | Potency [4] | Potency [5] | Potency [6] | Potency [7] | outcome [8] | Potency [9] | outcome [10]

CCCCCCCC/C=C\CCCCCCCC(=O)OCCCC
inactive: activation [1] 2.43% [at 15.8 µM] | activity change, negative = cytotoxicity [2] 1.56% [at 15.8 µM] | activity change, negative = cytotoxicity [3] -0.376% [at 19 µM] | viability change, negative = cytotoxic [4] -0.0583% [at 19 µM] | activity change, negative = inhibition [5] -1.11% [at 23.6 µM] | viability change, negative = cytotoxic [6] -5.62% [at 19 µM] | activity change, negative = cytotoxicity [7] 3.28% [at 19 µM] | activity, negative = inhibition [8] 20.6% [at 19 µM] | activation [9] 0.178% [at 19 µM] | viability change, negative = cytotoxic [10] -2.58% [at 19 µM]

NCCS
inactive: Potency [1] | outcome [2] | outcome [3] | outcome [12] | outcome [14] | outcome [15] | outcome [16] | outcome [13] | outcome [17] | Potency [5] | Potency [6] | Potency [7] | outcome [10] | Potency [11]
